PubChem BioAssay (NCATS)
Values joined by “and” are separate entries in the source; they are usually repeats but may differ in a detail not shown here. Equal entries are not always repeated. A number with no mark means an inactive call. Records with an inconclusive call do not appear. Active and inactive are the calls of the source. Unless noted, calls come from the whole dose curve; as a rule, active = well fitted curve in the direction sought with a large enough effect; inconclusive = small, poorly fitted or top-dose-only effect, or another doubt; inactive = no such curve, though single readings can be large; an effect the other way counts as inactive or inconclusive.

How the values were obtained:
[1] = Cell Viability - LYMP2-001 (AID 921); note: nearly all actives have a fitted effect of over 70% in size; note: potency is the fitted concentration of half-maximal effect
Outline: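 Human lymphoblastoid cells (Coriell), 2500 per well, were preincubated 5 hr at 37 C, then exposed to compounds in complete medium for 24 hr at 37 C. Cellular ATP was read by CellTiter-Glo luminescence; AC50 from Hill fits of concentration-response data.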

[2] = MultiTox-Fluor Cytotoxicity Assay - LYMP1-002 - Dead Cells (AID 960); note: nearly all actives have a fitted effect of over 60% in size; note: potency is the fitted concentration of half-maximal effect
Outline: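 Dead-cell fluorescence (Ex/Em 485/520) after 16 h compound exposure at 37 C of LYMP1-002 lymphoblastoid cells in complete medium; AC50 by Hill equation, with data scaled between DMSO and 15 uM tetraoctylammonium bromide.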

[3] = Cell Viability - LYMP2-005 (AID 967); note: potency is the fitted concentration of half-maximal effect
Outline: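 CellTiter-Glo luminescence (cellular ATP) read-out; LYMP2-005 lymphoblastoid cells, 2500/well, 5 h pre-incubation, then 24 h compound exposure at 37 C in complete medium. Tetraoctylammonium bromide positive control; AC50 by standard Hill fit.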

[4] = Cell Viability - LYMP2-015 (AID 971); note: nearly all actives have a fitted effect of over 55% in size; note: potency is the fitted concentration of half-maximal effect
Outline: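 Cytotoxicity readout: decrease in intracellular ATP (CellTiter-Glo luminescence) in 2500 LYMP2-015 lymphoblastoid cells/well after 24 h compound exposure at 37 C. Concentration-response data fitted with the standard Hill equation to give AC50.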

[5] = Cell Viability - LYMP2-002 (AID 977); note: potency is the fitted concentration of half-maximal effect
Outline: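 Human lymphoblastoid cells, 2500/well, complete medium; 5 h 37 C settle; compound 24 h 37 C; CellTiter-Glo, 30 min RT; luminescence. Decrease in ATP = cytotoxicity; AC50 via Hill equation.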

[6] = Cell Viability - LYMP2-008 (AID 980); note: nearly all actives have a fitted effect of over 60% in size; note: potency is the fitted concentration of half-maximal effect
Outline: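 Cytotoxicity determined from ATP-dependent luciferase luminescence (CellTiter-Glo) following 24 h compound exposure of human lymphoblastoid LYMP2-008 cells at 37 C. Concentration-response data fitted to the Hill equation to give AC50.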

[7] = Cell Viability - LYMP2-012 (AID 982);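 note: cellular ATP by luciferase luminescence where a drop means cytotoxicity; cells exposed to compound for one day before reading; nearly all actives have a fitted effect of over 55% in size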; note: potency is the fitted concentration of half-maximal effect
[8] = Cell Viability - LYMP2-018 (AID 985); note: nearly all actives have a fitted effect of over 50% in size; note: potency is the fitted concentration of half-maximal effect
Outline: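 Viability read as CellTiter-Glo luminescence (cellular ATP) after 24 hr compound exposure at 37 C of 2500 LYMP2-018 lymphoblastoid cells/well, pre-plated 5 hr. Hill-equation modelling gave AC50.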

[9] = Cell Viability - LYMP2-020 (AID 986); note: nearly all actives have a fitted effect of over 55% in size; note: potency is the fitted concentration of half-maximal effect
Outline: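 Cytotoxicity in qHTS format: luminescent ATP readout from CellTiter-Glo after 24 h compound exposure at 37 C in complete medium. LYMP2-020 lymphoblastoid cells were seeded at 2500/well; concentration-response data fitted to the Hill equation for AC50.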

[10] = Cell Viability - LYMP2-022 (AID 987); note: nearly all actives have a fitted effect of over 55% in size; note: potency is the fitted concentration of half-maximal effect
Outline: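 Cytotoxicity read as decreased cellular ATP (CellTiter-Glo luminescence, 30 min room temperature) after 24 hours compound exposure of 2500 lymphoblastoid LYMP2-022 cells/well at 37 C. Concentration-response data fitted with standard Hill equation for AC50.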

[11] = Cell Viability - LYMP2-024 (AID 988); note: nearly all actives have a fitted effect of over 60% in size; note: potency is the fitted concentration of half-maximal effect
Outline: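 Cytotoxicity was taken as a decrease in ATP (CellTiter-Glo luminescence) after 24 hr compound exposure at 37 C of LYMP2-024 lymphoblastoid cells, 2500 cells/well. Concentration-response data were fitted to the Hill equation to give AC50.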

[12] = qHTS assay for small molecule disruptors of the mitochondrial membrane potential - 1 hr assay (AID 651754; calls by dose curve; note: nearly all actives have a fitted effect of over 35% in size; note: potency is the fitted concentration of half-maximal effect)
Outline: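 Mitochondrial potential in living HepG2 cells after 1 hr compound treatment at 37C was read with Mito-MPS dye added for a further 30 min. Red aggregate and green monomer fluorescence were measured; loss of potential leaves dye as cytoplasmic monomers.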

[13] = qHTS assay for small molecule antagonists of the retinoid-related orphan receptor gamma (ROR-gamma) signaling pathway - cell viability counter screen (AID 720652; active = well fitted curve in the direction sought with a large enough effect in the repeat runs; an effect the other way counts as inactive or inconclusive;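 note: compound exposure lasted 16 hr before ATP read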; note: potency is the fitted concentration of half-maximal effect)
Outline: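 Cytotoxicity counter screen: intracellular ATP (CellTiter-Glo luminescence) measured in the doxycycline-induced CHO RORE-luciferase reporter line after 16 hr compound exposure at 37 C, 5% CO2.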

[14] = MultiTox-Fluor Cytotoxicity Assay - LYMP1-001 - Live Cells (AID 947); note: potency is the fitted concentration of half-maximal effect
[15] = molecular target: Thyroid hormone receptor beta (Homo sapiens) (UniProt P10828); experiment: qHTS assay for small molecule agonists of thyroid hormone receptor beta signaling (AID 588545; calls by dose curve)
Sequence of Thyroid hormone receptor beta (Homo sapiens) (P10828 whole entry, looked up): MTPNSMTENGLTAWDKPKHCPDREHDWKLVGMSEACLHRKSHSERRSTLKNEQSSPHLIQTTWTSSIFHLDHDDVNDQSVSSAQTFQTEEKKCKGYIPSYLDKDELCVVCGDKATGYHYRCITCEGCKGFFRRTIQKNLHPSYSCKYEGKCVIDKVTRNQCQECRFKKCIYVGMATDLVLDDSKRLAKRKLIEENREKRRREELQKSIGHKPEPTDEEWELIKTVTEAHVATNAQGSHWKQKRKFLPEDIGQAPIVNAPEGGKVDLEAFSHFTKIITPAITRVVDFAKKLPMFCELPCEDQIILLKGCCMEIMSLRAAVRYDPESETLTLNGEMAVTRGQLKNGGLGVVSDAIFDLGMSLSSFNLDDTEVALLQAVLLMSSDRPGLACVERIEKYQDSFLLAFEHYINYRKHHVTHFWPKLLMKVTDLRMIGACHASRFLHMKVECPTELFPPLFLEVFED
Outline: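 Cells (2500/well) were seeded, incubated 4 hrs at 37 C, dosed with a compound series, incubated 18 hrs, loaded with CCF4 dye for 2 hrs at RT, then read for fluorescence. Data were scaled between DMSO (0%) and 10 nM T3 (100%).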

[16] = molecular target: Voltage-gated inwardly rectifying potassium channel KCNH2 (Homo sapiens) (UniProt Q12809); experiment: qHTS Assay for Small Molecule Inhibitors of the Human hERG Channel Activity (AID 588834);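 note: lower thallium flux fluorescence means stronger hERG block; nearly all actives have a fitted effect of over 50% in size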; note: potency is the fitted concentration of half-maximal effect
Sequence of Voltage-gated inwardly rectifying potassium channel KCNH2 (Homo sapiens) (Q12809 whole entry, looked up): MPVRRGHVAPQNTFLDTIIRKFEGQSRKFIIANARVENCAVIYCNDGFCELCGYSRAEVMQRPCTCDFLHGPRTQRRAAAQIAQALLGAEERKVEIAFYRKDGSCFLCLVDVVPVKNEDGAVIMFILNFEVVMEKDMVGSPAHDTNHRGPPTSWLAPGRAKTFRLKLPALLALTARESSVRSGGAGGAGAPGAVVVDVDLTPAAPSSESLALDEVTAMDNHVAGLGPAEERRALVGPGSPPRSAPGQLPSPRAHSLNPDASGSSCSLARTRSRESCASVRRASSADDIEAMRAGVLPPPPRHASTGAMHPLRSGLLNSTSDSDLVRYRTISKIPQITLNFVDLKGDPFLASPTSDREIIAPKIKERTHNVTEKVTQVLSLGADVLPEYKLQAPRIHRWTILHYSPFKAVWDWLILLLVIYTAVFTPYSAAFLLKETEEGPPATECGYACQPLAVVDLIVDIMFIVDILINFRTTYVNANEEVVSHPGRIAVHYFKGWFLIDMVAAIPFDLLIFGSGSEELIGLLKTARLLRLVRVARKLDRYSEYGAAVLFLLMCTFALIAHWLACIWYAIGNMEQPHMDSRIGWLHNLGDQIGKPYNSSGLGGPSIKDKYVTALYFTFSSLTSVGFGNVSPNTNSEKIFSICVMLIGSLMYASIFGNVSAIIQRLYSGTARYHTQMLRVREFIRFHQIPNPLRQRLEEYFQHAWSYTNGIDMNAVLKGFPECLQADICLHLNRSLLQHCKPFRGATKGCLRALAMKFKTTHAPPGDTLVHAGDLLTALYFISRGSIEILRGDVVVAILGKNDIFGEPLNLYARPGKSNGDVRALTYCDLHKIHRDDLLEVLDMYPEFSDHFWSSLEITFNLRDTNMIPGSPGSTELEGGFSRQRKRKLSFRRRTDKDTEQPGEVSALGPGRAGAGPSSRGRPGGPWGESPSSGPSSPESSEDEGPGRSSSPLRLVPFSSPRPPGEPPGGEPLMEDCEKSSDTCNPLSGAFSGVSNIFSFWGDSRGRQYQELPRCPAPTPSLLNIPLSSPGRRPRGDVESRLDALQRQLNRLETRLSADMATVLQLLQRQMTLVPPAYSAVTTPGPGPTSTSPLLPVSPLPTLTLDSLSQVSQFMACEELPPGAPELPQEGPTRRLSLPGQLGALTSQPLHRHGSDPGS
Outline: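 In hERG-transduced U2OS cells, dye-loaded for 1 hr at room temperature in dark, test compounds incubated 10 min at 37 °C before thallium stimulation. AC50 values derived by Hill modelling of concentration-response.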

[17] = qHTS assay for environmental chemicals that activate the Aryl hydrocarbon Receptor (AhR) signaling pathway (AID 651777); settings: 1A2-DRE human hepatoma cells, luciferase, 24 h; activation: stronger effect = higher value; note: % of control where 0% means no effect; nearly all actives have a fitted effect of over 15% in size
Outline: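 Stable CYP1A2 promoter/DRE-luciferase human hepatoma line treated 24 hr; One-Glo luminescence, 30 min RT.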

[18] = molecular target: Nuclear receptor ROR-gamma (Homo sapiens) (UniProt P51449); experiment: qHTS assay for small molecule antagonists of the retinoid-related orphan receptor gamma (ROR-gamma) signaling pathway (AID 651802); note: nearly all actives have a fitted effect of over 60% in size; note: potency is the fitted concentration of half-maximal effect
Sequence of Nuclear receptor ROR-gamma (Homo sapiens) (P51449 whole entry, looked up): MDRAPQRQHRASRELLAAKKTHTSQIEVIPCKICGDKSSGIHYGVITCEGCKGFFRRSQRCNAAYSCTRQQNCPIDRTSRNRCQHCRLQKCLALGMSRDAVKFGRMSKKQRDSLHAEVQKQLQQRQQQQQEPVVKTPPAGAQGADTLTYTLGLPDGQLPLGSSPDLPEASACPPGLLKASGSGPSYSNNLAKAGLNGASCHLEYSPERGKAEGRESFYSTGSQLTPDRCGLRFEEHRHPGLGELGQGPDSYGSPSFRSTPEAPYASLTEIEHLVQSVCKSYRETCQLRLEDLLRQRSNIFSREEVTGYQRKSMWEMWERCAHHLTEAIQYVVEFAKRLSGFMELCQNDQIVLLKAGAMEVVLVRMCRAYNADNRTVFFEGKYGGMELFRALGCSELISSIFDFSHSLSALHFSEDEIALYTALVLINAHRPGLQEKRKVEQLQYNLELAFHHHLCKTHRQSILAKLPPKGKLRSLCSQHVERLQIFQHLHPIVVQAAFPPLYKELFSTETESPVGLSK
Outline: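 Luminescence (One-Glo, 30 min RT) measured 16 h after compound addition and doxycycline induction at 37C. Reporter: RORE-luciferase under TET-inducible ROR-gamma in CHO cells.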

[19] = qHTS assay for small molecule agonists of the antioxidant response element (ARE) signaling pathway measured by Nrf2-dependant transcriptional activity (AID 720636; active = well fitted curve in the direction sought with a large enough effect in the repeat runs; an effect the other way counts as inactive or inconclusive; note: potency is the fitted concentration of half-maximal effect;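 for activation: HepG2 cells with an ARE-driven luciferase reporter; % of control where 0% means no effect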)
Outline: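 Reporter gene assay, HepG2 ARE-luc: 16 hr compound, 37 C, 5% CO2; read-out luciferase luminescence.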

[20] = molecular target: Nuclear receptor subfamily 1 group I member 2 (Rattus norvegicus) (UniProt Q9R1A7); experiment: qHTS assay for small molecule activators of the rat pregnane X receptor (rPXR) signaling pathway (AID 651751; call rule not given here; note: 0% is about no effect); settings: rPXR reporter cells, luciferase (One-Glo), 24 h
Sequence of Nuclear receptor subfamily 1 group I member 2 (Rattus norvegicus) (Q9R1A7 whole entry, looked up): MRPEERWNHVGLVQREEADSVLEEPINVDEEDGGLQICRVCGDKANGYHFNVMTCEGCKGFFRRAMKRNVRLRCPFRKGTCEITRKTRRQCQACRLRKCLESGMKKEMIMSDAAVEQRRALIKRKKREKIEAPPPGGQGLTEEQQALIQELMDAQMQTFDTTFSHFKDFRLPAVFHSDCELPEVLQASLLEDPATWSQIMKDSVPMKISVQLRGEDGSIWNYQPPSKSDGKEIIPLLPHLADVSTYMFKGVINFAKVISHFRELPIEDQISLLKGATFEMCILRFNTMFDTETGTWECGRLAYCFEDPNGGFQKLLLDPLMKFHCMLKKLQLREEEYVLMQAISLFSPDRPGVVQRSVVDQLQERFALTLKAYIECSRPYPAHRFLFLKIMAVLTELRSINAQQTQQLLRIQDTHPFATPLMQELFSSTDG

Row | Compound | Potency [1] | Potency [2] | Potency [3] | Potency [4] | Potency [5] | Potency [6] | Potency [7] | Potency [8] | Potency [9] | Potency [10] | Potency [11] | Potency [12] | Potency [13] | Potency [14] | outcome [15] | Potency [16] | activation [17] | Potency [18] | Potency [19] | max response [20]
1 | O=[N+]([O-])c1cc([N+](=O)[O-])c2ccc(S(=O)(=O)O)cc2c1O | inactive | inactive | inactive | inactive | inactive | inactive | inactive | inactive | inactive | inactive | inactive | inactive | inactive | – | – | – | – | – | – | –
2 | CCC(C)Nc1ccc(NC(C)CC)cc1 (configuration not stated) | 5.01 µM (active) | – | 6.31 µM (active) | 3.98 µM (active) | 3.98 µM (active) | 3.98 µM (active) | 3.98 µM (active) | 3.16 µM (active) | 5.01 µM (active) | 2.51 µM (active) | 2 µM (active) | – | 8.41 µM (active) | 12.6 µM (active) | inactive | 14.1 µM (active) | -3.51% | 13.3 µM (active) | inactive | –
3 | CC(=O)Nc1ccc(C(=O)CCl)cc1 | 3.98 µM (active) | 15.8 µM (active) | – | 5.01 µM (active) | 7.94 µM (active) | 6.31 µM (active) | 5.01 µM (active) | 7.94 µM (active) | 5.01 µM (active) | 3.98 µM (active) | 3.16 µM (active) | inactive | 18.8 µM (active) | 20 µM (active) | – | – | 3.94% | 9.44 µM (active) | – | –
4 | C=CC(=O)OCCOCCOC(=O)C=C | 12.6 µM (active) | 25.1 µM (active) | 10 µM (active) | 15.8 µM (active) | 25.1 µM (active) | 31.6 µM (active) | 12.6 µM (active) | 15.8 µM (active) | 15.8 µM (active) | 12.6 µM (active) | 12.6 µM (active) | inactive | inactive | 31.6 µM (active) | inactive | inactive | 2.82% | – | 66.8 µM (active) | 9.16%
5 | CNc1ccc(O)cc1 | 3.16 µM (active) | – | 5.01 µM (active) | 5.01 µM (active) | 10 µM (active) | 7.94 µM (active) | 3.98 µM (active) | 5.01 µM (active) | 3.98 µM (active) | 3.16 µM (active) | 2.51 µM (active) | – | – | 31.6 µM (active) | inactive | inactive | 7.98% | – | 37.6 µM (active) | -0.134%
6 | ClC1=C(Cl)C(Cl)(Cl)C(Cl)=C1Cl | – | inactive | inactive | – | – | – | – | – | – | – | – | inactive | – | inactive | inactive | – | 0.158% and 0.426% | – | inactive | 3.04% and -2.94%
7 | CCCCCCCC[N+](CCCCCCCC)(CCCCCCCC)CCCCCCCC | 3.98 µM (active) | 3.16 µM (active) | 7.94 µM (active) | 7.94 µM (active) | 7.94 µM (active) | 3.98 µM (active) | 3.98 µM (active) | 5.01 µM (active) | 5.01 µM (active) | 3.16 µM (active) | 3.98 µM (active) | 3.35 µM (active) | 9.44 µM (active) | 10 µM (active) | – | 0.355 µM (active) | -8.33% | 1.5 µM (active) | inactive | –
8 | Cc1cc(Nc2ccc(O)cc2)ccc1N | 31.6 µM (active) | – | 39.8 µM (active) | 39.8 µM (active) | – | 50.1 µM (active) | 39.8 µM (active) | 39.8 µM (active) | 39.8 µM (active) | 31.6 µM (active) | 25.1 µM (active) | – | – | inactive | inactive | inactive | – | 21.1 µM (active) | inactive | -2.27%
9 | Cc1ccc(S(=O)(=O)Oc2ccc(N=Nc3ccc(-c4ccc(N=Nc5c(O)ccc6cc(S(=O)(=O)O)cc(S(=O)(=O)O)c56)c(C)c4)cc3C)cc2)cc1 | – | – | – | – | – | – | – | – | – | – | – | – | inactive | – | inactive | inactive | -2.33% | – | inactive | -4.06%
10 | Cc1cc(O)c(C(C)(C)C)cc1Sc1cc(C(C)(C)C)c(O)cc1C | 39.8 µM (active) | 31.6 µM (active) | – | 39.8 µM (active) | 31.6 µM (active) | 31.6 µM (active) | 39.8 µM (active) | 50.1 µM (active) | 31.6 µM (active) | 31.6 µM (active) | 39.8 µM (active) | 10.6 µM (active) | 18.8 µM (active) | 31.6 µM (active) | – | 39.8 µM (active) | -3.69% and -11.4% | 4.22 µM (active) | inactive | –
11 | O=Cc1ccc(Cl)c(Cl)c1 | inactive | inactive | inactive | inactive | inactive | inactive | inactive | inactive | inactive | inactive | inactive | inactive | inactive | inactive | inactive | inactive | – | inactive | inactive | -0.904%
12 | O=C1OC2(c3cc(Br)c(O)c(Br)c3Oc3c2cc(Br)c(O)c3Br)c2c(Cl)c(Cl)c(Cl)c(Cl)c21 | – | – | inactive | – | – | – | – | – | inactive | – | inactive | – | – | – | – | 3.98 µM (active) | -2.87% | inactive | inactive | –
13 | O=C=Nc1ccc(Cc2ccc(N=C=O)cc2)cc1 | inactive | – | inactive | inactive | inactive | inactive | inactive | inactive | inactive | inactive | inactive | inactive | inactive | inactive | inactive | – | – | inactive | inactive | 1.83% and 4.61%
14 | Nc1ccc2cc3ccccc3cc2c1 | inactive | inactive | inactive | inactive | inactive | inactive | inactive | inactive | inactive | inactive | inactive | 3.76 µM (active) | inactive | inactive | – | 5.01 µM (active) | – | inactive | – | –
15 | c1cc(OCC2CO2)cc(OCC2CO2)c1 (configuration not stated) | – | – | – | – | – | – | – | – | – | – | – | – | – | – | inactive | inactive | 4% and -2.73% | – | – | -8.72% and -4.5%
